# Measurements as given in PubChem BioAssay.
# Inconclusive results are not listed. Calls of active or inactive are those of the source.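 How the source made its calls, unless noted: active means percent response above 42, roughly 3 SD of non-fluorescent test compounds; inactive means the rest.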
# Tests used:
# [1] = rapamycin-like changes in RPL19A-GFP expression – cell-based, S. cerevisiae, multiplex flow cytometry, primary screen (AID 1862; in the data active means percent of DMSO control GFP below about 86%;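 further: lower values mimic rapamycin by blocking the RPL19A rise seen in DMSO cells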); conditions: S. cerevisiae RPL19A-GFP strain, flow cytometry fluorescence, 3 h; at 10 µM; stronger effect = lower value
# [2] = TOR pathway GLN3 branch reporter MEP2-GFP changes – S. cerevisiae, multiplex flow cytometry, primary screen (AID 1867;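 active means GFP response, as percent of the DMSO control, above the screen-wide mean plus 3 SD, about 139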;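 further: median GFP channel fluorescence of barcode-gated MEP2-GFP cells measured by flow cytometry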); conditions: S. cerevisiae MEP2-GFP strain, 3 h, at 10 µM, stronger effect = higher value, 100% means same as DMSO wells
# [3] = TOR pathway RTG branch CIT2 reporter changes – S. cerevisiae, GFP fusion, multiplex flow cytometry, primary screen (AID 1870;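 active means percent response above a set limit, the screen-wide mean plus 3 SD, cut at about 130% in these data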;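 further: barcoded CIT2-GFP strain pooled with four other GFP strains with rapamycin as positive control; median GFP fluorescence per well over plate mean of DMSO wells so 100% = DMSO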); conditions: S. cerevisiae CIT2-GFP expression, 3 h, at 10 µM, stronger effect = higher value
# [4] = TOR pathway LAP4-GFP level changes – S. cerevisiae, multiplex flow cytometry, primary screen (AID 1873;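 active means GFP signal, as percent of the solvent control, above the screen mean plus 3 SD, about 149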); conditions: S. cerevisiae LAP4-GFP expression, 3 h, at 10 µM, stronger effect = higher value
# [5] = yeast AGP1-GFP level changes, GLN3 branch – cell-based, multiplex flow cytometry, S. cerevisiae, primary screen (AID 1887;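 active means GFP signal above the screen-wide mean plus 3 SD, that is over about 124.5% of the solvent control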;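 further: AGP1-GFP fusion strain of S. cerevisiae within a five-strain barcoded multiplex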); conditions: 3 h, at 10 µM, stronger effect = higher value
# [6] = reduced mouse 2C T cell binding to pMHC/ICAM-1 vesicles – MLPCN validation set, flow cytometry, LFA-1/ICAM-1 modulator project, pilot screen (AID 2523;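 active means response below a set limit, under 55% cells CD8-positive and vesicle-bound, and CD8 cells' 90th-percentile brightness under 279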;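 on vesicle binding response: mean PE anti-B7-1 fluorescence of CD8+ cells relative to row control; 100% = QL9-loaded vesicles with DMSO vehicle in the same plate row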); conditions: 2C mouse CD8+ T cells, at 7 µM, stronger effect = lower value; double positive events: measured here: CD8+/vesicle+ event percentage
# [7] = target: Integrin beta-1 (Homo sapiens) + Integrin alpha-4 (Homo sapiens) (UniProt P13612+P05556); experiment: alpha4beta1 integrin LIBS antibody binding reduction – U937 cells, HUTS-21 mAb, flow cytometry, validation set, VLA-4 allosteric modulator project, pilot screen (AID 2674;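 active means inhibition above 50%, about 3 SD of the validation set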;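 further: antibody binding induced by the VLA-4 ligand LDV present at three times its Kd; 0% = LDV ligand with antibody and no compound and 100% = antibody without LDV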); conditions: HUTS-21 LIBS mAb binding, at 6.7 µM, stronger effect = higher value, binding induced by LDV ligand
# [8] = calorie-restriction mimetic ROS inhibitors, yeast – validation compound set, pilot screen (AID 2706;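 active means superoxide response below 65% of plate, a cut near 3 SD across the whole screen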;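 further: yeast exposed to compound for one week at 30 degrees C before staining; 100% = mean of all compound wells on the same plate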); conditions: S. cerevisiae aging, superoxide DHE fluorescence; at 10 µM; stronger effect = lower value
# [9] = target: Beta-adrenergic receptor kinase 1 (Homo sapiens) (UniProt P25098); experiment: GRK2 binders displacing RNA aptamer, biochemical, validation, human GRK2, bead flow cytometry (AID 488806;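 active means aptamer binding inhibition above 30%, about 3 SD of noise from non-fluorescent compounds; inactive means inhibition at or below 30%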); conditions: bead-bound GRK2, FAM-aptamer displacement, at 10 µM, stronger effect = higher value
# [10] = target: Beta-2 adrenergic receptor (Homo sapiens) (UniProt P07550); experiment: agonist-induced loss of surface beta2AR – cell-based, FAP fluorogen, flow cytometry, validation set, pilot screen (AID 504459); conditions: Am2.2-beta2AR cells, at 10 µM, stronger effect = higher value;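 further: agonist-driven loss of surface beta2AR via internalization measured by FAP dye flow cytometry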
# [11] = target: AP-2 complex subunit beta (Homo sapiens) (UniProt P63010); experiment: beta-arrestin/AP2 interaction blockers – biochemical, validation set, GST-AP2 beads, flow cytometry, pilot screen (AID 504541;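 active means inhibition above 54%, about 3 SD of non-fluorescent compounds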;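 further: AP2 carries R879A mutation and is captured from E. coli lysate; bead-bound FITC arrestin peptide fluorescence measuring arrestin peptide binding to AP2; 0% = DMSO wells and 100% = excess unlabeled arrestin peptide control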); conditions: FITC arrestin peptide, at 10 µM, stronger effect = higher value, AP2 beta2 appendage fragment, R879A mutant
# [12] = cytosolic pH regulators acting via V-ATPase – S. cerevisiae, pHLuorin, HTS validation (AID 504600; in the data active means response above about 15%;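 further: plate controls were DMSO for no effect and reference compound for full effect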); conditions: V-ATPase proton transport, at 10 µM, stronger effect = higher value
# [13] = system: anti-desmoglein-3 scFv antibody binding to human DSG3; experiment: blockers of pathogenic pemphigus antibody–desmoglein-3 binding – biochemical, validation compound set, bead-based, flow cytometry, pilot screen (AID 588368;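 active means binding below the plate cutoff, the plate median minus 3 SD, with a reading above zero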;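 further: signal is the median channel fluorescence of bead-bound GFP antibody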); conditions: Protein G beads, DSG3-Fc, scFv-GFP binding, at 10 µM, stronger effect = lower value
# [14] = Nile Red efflux blockade in pump-expressing yeast – validation compound set, multiplex, phenotypic, pilot screen (AID 588506;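 active means efflux inhibition above 0.42, the validation set average plus 4 SD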;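 further: Nile Red retained in cells so higher fluorescence means more efflux inhibition; 0 = negative control wells and 1 = enniatin B 25 µM full block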); conditions: S. cerevisiae pump-expressing triplex, Nile Red efflux flow cytometry; at 10 µM; stronger effect = higher value; the pumps come from Candida albicans
# [15] = target: ATP-binding cassette sub-family B member 6 (Homo sapiens) (UniProt Q9NP58); experiment: blockers of ABCB6-driven porphyrin uptake – K562-ABCB6 cells, flow cytometry, validation set, pilot screen (AID 588550;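 active means inhibition above the screen-wide mean plus 3 SD, about 51%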;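 further: 0% = DMSO wells and 100% = benzethonium chloride 70 µM positive control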); conditions: K562-ABCB6 porphyrin accumulation, 1 h, at 10 µM, stronger effect = higher value
# [16] = AML differentiation inducers, ER-HoxA9 marrow cells – cell-based, GFP/MAC1 double positive, flow cytometry, validation set, primary screen (AID 588685;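 active means differentiation response of at least 50%, scaled between solvent and reference control, from cells with both markers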;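 further: compound exposure lasts four days before antibody staining and flow analysis; 0% = DMSO wells and 100% = 5 µM fulvestrant positive control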); conditions: stronger effect = higher value, normalized: vehicle 0, fulvestrant 100
# Chain of ATP-binding cassette sub-family B member 6 (Homo sapiens) (Q9NP58 whole entry, looked up): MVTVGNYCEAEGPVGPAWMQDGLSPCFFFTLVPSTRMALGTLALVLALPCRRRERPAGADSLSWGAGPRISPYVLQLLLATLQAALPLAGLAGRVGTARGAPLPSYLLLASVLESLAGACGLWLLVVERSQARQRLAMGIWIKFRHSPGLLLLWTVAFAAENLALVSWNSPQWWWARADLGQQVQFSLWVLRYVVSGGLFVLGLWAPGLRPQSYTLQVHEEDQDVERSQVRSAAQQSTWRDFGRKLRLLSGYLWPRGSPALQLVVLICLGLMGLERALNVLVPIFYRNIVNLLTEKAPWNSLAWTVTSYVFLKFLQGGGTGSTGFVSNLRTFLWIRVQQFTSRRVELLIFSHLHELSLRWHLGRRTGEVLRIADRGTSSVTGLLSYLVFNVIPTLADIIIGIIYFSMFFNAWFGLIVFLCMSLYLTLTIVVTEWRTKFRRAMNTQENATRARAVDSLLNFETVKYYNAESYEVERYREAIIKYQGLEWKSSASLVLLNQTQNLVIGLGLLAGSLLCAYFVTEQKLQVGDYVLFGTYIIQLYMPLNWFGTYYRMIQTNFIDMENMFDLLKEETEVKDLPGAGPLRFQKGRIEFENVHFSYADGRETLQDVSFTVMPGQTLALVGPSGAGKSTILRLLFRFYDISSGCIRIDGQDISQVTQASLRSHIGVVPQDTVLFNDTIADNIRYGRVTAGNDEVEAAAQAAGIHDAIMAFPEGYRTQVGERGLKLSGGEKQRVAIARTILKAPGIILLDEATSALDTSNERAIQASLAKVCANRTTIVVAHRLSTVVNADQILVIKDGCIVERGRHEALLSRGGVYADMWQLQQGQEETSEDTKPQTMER
# Chain of Beta-2 adrenergic receptor (Homo sapiens) (P07550 whole entry, looked up): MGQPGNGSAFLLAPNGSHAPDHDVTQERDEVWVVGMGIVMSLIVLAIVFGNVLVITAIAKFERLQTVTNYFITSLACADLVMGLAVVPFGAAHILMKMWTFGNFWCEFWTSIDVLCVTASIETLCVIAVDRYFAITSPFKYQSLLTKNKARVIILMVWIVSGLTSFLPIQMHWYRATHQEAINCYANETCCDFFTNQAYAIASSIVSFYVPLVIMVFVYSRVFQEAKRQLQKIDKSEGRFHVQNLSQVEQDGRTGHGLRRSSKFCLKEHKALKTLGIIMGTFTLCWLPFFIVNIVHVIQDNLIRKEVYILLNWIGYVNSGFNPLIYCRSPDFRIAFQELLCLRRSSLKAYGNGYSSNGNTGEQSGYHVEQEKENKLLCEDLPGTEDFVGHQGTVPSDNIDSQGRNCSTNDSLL
# Chain of Integrin beta-1 (Homo sapiens) + Integrin alpha-4 (Homo sapiens) (P05556 whole entry, looked up): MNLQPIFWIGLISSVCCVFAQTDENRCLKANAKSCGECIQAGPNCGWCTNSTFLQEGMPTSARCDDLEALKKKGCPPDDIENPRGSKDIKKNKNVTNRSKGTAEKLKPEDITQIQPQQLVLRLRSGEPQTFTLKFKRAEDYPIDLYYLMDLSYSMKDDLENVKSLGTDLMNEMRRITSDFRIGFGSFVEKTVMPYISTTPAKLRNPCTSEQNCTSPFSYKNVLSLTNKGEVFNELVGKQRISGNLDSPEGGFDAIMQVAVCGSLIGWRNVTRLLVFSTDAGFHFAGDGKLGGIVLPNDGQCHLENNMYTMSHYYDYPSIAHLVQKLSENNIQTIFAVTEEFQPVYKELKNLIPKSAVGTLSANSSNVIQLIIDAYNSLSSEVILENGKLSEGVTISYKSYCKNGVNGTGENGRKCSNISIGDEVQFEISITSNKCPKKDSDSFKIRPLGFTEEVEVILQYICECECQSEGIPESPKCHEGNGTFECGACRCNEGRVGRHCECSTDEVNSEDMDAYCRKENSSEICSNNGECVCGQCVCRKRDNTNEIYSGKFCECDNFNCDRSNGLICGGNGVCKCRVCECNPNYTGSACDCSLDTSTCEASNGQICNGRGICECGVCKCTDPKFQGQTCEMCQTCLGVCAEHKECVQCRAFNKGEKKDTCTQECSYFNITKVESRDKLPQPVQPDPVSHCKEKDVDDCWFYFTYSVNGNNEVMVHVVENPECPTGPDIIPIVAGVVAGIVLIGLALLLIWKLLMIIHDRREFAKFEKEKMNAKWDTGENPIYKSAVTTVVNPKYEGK
# Chain of Integrin beta-1 (Homo sapiens) + Integrin alpha-4 (Homo sapiens) (P13612 whole entry, looked up): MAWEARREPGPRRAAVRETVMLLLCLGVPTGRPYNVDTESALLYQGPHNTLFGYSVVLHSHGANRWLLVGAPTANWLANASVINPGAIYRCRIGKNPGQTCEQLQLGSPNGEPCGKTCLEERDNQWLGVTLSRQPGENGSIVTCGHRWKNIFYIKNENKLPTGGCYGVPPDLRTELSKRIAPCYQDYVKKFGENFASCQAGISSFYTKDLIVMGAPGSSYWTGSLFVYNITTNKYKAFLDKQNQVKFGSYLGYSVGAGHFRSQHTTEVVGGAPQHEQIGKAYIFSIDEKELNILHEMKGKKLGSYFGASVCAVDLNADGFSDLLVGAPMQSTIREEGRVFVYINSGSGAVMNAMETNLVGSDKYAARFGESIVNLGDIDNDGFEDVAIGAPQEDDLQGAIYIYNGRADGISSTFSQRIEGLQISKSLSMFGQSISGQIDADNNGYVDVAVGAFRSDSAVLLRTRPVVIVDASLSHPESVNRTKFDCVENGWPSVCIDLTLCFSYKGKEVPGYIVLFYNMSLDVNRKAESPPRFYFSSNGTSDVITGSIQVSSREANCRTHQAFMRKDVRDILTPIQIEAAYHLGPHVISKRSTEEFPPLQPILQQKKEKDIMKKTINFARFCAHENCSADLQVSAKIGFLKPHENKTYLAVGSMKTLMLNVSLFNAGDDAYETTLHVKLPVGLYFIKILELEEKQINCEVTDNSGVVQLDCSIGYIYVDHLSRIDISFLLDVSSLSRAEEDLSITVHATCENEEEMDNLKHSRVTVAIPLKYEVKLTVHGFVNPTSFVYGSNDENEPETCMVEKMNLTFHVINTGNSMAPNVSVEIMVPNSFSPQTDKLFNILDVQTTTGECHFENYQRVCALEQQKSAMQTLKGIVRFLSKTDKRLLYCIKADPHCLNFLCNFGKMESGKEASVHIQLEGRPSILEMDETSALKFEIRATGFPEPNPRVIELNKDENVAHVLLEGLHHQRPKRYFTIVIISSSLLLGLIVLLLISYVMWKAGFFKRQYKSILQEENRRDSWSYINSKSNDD
# Chain of AP-2 complex subunit beta (Homo sapiens) (P63010 whole entry, looked up, the tested form may be a part, one chain of several): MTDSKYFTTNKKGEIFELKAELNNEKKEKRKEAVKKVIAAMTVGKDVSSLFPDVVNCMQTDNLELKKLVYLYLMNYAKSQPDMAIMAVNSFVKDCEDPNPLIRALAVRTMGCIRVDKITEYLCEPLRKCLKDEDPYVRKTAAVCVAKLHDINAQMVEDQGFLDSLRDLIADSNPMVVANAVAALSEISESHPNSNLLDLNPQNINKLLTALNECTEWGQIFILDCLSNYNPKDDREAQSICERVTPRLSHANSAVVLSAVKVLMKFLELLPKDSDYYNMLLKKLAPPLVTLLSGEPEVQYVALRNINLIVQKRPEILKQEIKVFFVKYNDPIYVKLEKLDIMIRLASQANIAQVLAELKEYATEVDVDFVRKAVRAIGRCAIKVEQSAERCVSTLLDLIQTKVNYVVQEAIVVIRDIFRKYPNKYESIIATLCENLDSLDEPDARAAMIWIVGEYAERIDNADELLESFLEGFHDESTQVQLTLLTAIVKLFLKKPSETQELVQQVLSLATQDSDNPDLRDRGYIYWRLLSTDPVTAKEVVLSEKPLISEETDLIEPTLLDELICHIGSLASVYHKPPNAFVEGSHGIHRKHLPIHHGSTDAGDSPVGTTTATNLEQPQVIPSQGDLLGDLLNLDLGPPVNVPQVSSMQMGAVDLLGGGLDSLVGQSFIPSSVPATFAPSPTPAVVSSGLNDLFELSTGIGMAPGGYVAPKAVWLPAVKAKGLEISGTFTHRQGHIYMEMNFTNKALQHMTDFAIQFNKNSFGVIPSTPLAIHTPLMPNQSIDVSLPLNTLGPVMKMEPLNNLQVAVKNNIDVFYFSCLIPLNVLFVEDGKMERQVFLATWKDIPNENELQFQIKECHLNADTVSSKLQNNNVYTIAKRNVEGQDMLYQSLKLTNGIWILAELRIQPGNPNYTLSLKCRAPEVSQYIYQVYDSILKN
# Chain of Beta-adrenergic receptor kinase 1 (Homo sapiens) (P25098 whole entry, looked up): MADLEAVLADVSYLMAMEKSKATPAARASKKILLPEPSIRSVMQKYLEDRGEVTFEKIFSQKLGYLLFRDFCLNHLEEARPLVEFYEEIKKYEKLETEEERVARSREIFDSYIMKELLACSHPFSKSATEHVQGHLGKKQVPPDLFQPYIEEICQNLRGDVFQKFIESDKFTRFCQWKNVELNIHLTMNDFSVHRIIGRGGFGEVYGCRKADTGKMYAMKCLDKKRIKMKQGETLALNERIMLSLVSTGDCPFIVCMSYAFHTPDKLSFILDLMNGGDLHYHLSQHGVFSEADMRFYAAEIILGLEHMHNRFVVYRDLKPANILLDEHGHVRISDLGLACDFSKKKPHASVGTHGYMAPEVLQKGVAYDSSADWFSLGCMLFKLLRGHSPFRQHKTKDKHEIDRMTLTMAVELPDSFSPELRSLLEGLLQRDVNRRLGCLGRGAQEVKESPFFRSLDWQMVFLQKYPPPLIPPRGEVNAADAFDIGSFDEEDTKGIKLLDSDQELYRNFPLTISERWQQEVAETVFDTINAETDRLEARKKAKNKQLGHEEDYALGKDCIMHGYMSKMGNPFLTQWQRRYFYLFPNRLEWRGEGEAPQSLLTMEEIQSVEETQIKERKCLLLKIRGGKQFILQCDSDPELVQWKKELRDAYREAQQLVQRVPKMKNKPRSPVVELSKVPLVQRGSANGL
SMILES,percent of DMSO control GFP [1],GFP response vs DMSO [2],percent response of DMSO control [3],GFP response vs DMSO [4],"GFP response, % of DMSO [5]",double positive events [6],vesicle binding response [6],inhibition [7],superoxide response (% of plate) [8],aptamer binding inhibition [9],response [10],inhibition [11],response [12],binding (% of control) [13],efflux inhibition (fraction of control) [14],inhibition [15],differentiation response [16]
Cc1cccc(-c2ncc(CN3CCN(CC(C)C)C(CCO)C3)cn2)c1 (stereo not given),104% (inactive),100% (inactive),108% (inactive),76.2% (inactive),99.2% (inactive),65.5%,344% (inactive),-3.57% (inactive),97.3% (inactive),2% (inactive),-5.5% (inactive),-1.77% (inactive),3.08% (inactive),101% (inactive),0.02 (inactive),15% (inactive),4.15% (inactive)
O=C(NCc1ccc(N2CCCC2=O)cc1)c1cccc(Cl)c1,102% (inactive),101% (inactive),111% (inactive),105% (inactive),99.4% (inactive),57.4%,215% (inactive),-1.49% (inactive),101% (inactive),1% (inactive),-4.33% (inactive),7.63% (inactive),-1.49% (inactive),106% (inactive),-0.14 (inactive),0% (inactive),-5.62% (inactive)
CC(=O)N(CCC(Cc1ccccc1)c1ccc2c(c1)OCO2)Cc1ccc(Cl)cc1 (stereo not given),93.9% (inactive),113% (inactive),103% (inactive),79.2% (inactive),92.2% (inactive),59.9%,165% (inactive),-9.06% (inactive),102% (inactive),-1% (inactive),-1.43% (inactive),-8.25% (inactive),-2% (inactive),104% (inactive),0.05 (inactive),6% (inactive),-3.28% (inactive)
COc1ccc(OC)c(S(=O)(=O)N2CCCc3ccccc32)c1,101% (inactive),104% (inactive),91.3% (inactive),126% (inactive),105% (inactive),58.6%,124% (inactive),15% (inactive),97.2% (inactive),5% (inactive),2.04% (inactive),2.15% (inactive),-1.7% (inactive),105% (inactive),0.18 (inactive),24% (inactive),-8.96% (inactive)
Cc1cc(C(=O)Nc2ccccc2C(=O)N2CCCCC2)ccc1[N+](=O)[O-],98.4% (inactive),103% (inactive),86.7% (inactive),114% (inactive),103% (inactive),62.3%,168% (inactive),-7.08% (inactive),124% (inactive),1% (inactive),-23.4% (inactive),19.6% (inactive),-4.47% (inactive),108% (inactive),-0.04 (inactive),8% (inactive),-8.93% (inactive)
O=C(CCSc1ccccc1)N1CCCC1,109% (inactive),109% (inactive),104% (inactive),104% (inactive),112% (inactive),67.6%,193% (inactive),3.98% (inactive),109% (inactive),5% (inactive),-4.18% (inactive),33.8% (inactive),-0.71% (inactive),91.3% (inactive),-0.15 (inactive),5% (inactive),-0.36% (inactive)
COc1ccc2[nH]c(=O)c(CNC3CCCCC3)cc2c1,102% (inactive),103% (inactive),106% (inactive),98% (inactive),99.9% (inactive),63.6%,244% (inactive),11% (inactive),106% (inactive),2% (inactive),-1.53% (inactive),-0.94% (inactive),1.21% (inactive),95.5% (inactive),-0.01 (inactive),-1% (inactive),0.24% (inactive)
COc1ccc(C2OC[C@H]3O[C@H](O)[C@H](NC(C)=O)[C@@H](O)[C@@H]3O2)cc1 (stereo not given in full),99.8% (inactive),106% (inactive),97.6% (inactive),95.9% (inactive),97.5% (inactive),76.5%,135% (inactive),6.95% (inactive),98.6% (inactive),0% (inactive),8.93% (inactive),6.9% (inactive),4.88% (inactive),95.3% (inactive),-0.04 (inactive),12% (inactive),-4.57% (inactive)
COCCOC(=O)C1=C(C)NC(C)=C(C(=O)OC(C)C)C1c1cccc([N+](=O)[O-])c1 (stereo not given),102% (inactive),105% (inactive),111% (inactive),94.7% (inactive),99.4% (inactive),58.9%,182% (inactive),4.73% (inactive),106% (inactive),-1% (inactive),-6.98% (inactive),-3.69% (inactive),8.68% (inactive),97.4% (inactive),-0.17 (inactive),-4% (inactive),-10.5% (inactive)
COC(=O)c1[nH]c(=O)c2ccccc2c1O,101% (inactive),95.2% (inactive),101% (inactive),110% (inactive),100% (inactive),62.3%,159% (inactive),0.94% (inactive),104% (inactive),1% (inactive),-13.2% (inactive),-7.21% (inactive),2.12% (inactive),101% (inactive),0.01 (inactive),109% (active),18.4% (inactive)
